# In the supplement of paper PMC10338343:
# ± gives the standard deviation.
# System: EfPiwi piRISC loaded with L1MC piRNA (26 nt)
# Assay: pre-steady-state target cleavage rate (min^-1); auxiliary factor: 500 nM Ephydatia muelleri Gtsf1; guide: L1MC piRNA 5'p-UAACUAAAUACUAUGCAAGCUGUAGG; MIWI and MILI are mouse PIWI proteins and EfPiwi is from a freshwater sponge; tags in brackets are library labels; higher = faster piRNA-guided slicing of the target
# Outline: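 The pre-steady-state cleavage rate was calculated from a burst-and-steady-state fit. Data came from Cleave-'n-Seq, in which […] transcribed, DNA-blocked target RNA library was mixed with 1 nM active affinity-purified piRISC carrying one synthetic guide, with or without 500 nM GTSF1 partner protein, in HEPES–potassium acetate buffer at 33 °C for 0–8 or 0–960 min. Uncleaved targets were sequenced and normalised to depth and to weakly complementary targets, three trials were pooled, and k3 was capped at 0.0001 min^-1.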
row,Sequence,pre-steady-state target cleavage rate
1,UCCUGGUAGAGGUUGCAUAGUAUUUAGUUA,0.00483 ± 0.0034
2,UCCUGGAACAGCUUGCAAGUAUUUAGUUA,0.00284 ± 0.0019
3,UCCUGGAACAGCUUGCAUAGUAUUUAGUUC [g2:g23:cont:t1C],0.00959 ± 0.0037
4,UCCUGCUACAGCAUUGCAUAGUAUUUAGUUA,0.00946 ± 0.0029
5,UCCUGCUACGGCUUGCAUAGUAUUUAGUUA,0.00972 ± 0.0027
6,UCCUGGAUCAGUCUUGCAUAGUAUUUAGUUA,0.0152 ± 0.0042
7,UCCUGCUACACCUUGCAUUGUAUUUAGUUA,0.00323 ± 0.0025
8,UCCUGGAUGUGGUUGCAUAGUAUAUAGUUA,0.00747 ± 0.0056
9,UCCUGGAUCAGCUUGCAUAGUAUUUAGUAUA,0.0115 ± 0.0043
10,UCCUGCAACAGCUUGCAUAGUAUUUAGUAA,0.00572 ± 0.0023
11,UCCUGCUUCACCUUGCAUAGUAUUUAGUUA,0.0076 ± 0.0034
12,UCCUGGAAGAGCUUGGAUAGUAUUUAGUUA,0.00392 ± 0.0027
13,UCCUCCUACACCUUGCUUAGUAUUUAGUUA,0.00914 ± 0.0039
14,UCCUGGUACAGCUUGCAUAGUAUUUAUGUUA,0.00329 ± 0.0024
15,UCCUCCUACACCUUGCAAAGUAUUUAGUUA,0.0172 ± 0.007
16,UCCUGCUACAGGUUGCAAAGUAUUUAGUUA,0.0385 ± 0.0096
17,UCCUGCUACAGCUUGCUUAGUUUUUAGUUA,0.0055 ± 0.0019
18,UCCUGGAUCAGGUUGCAUAGUAUUUAGUUA,0.0232 ± 0.0061
19,UCCUGGAUGUGGCUUGCAUAGUAUUUAGUUA,0.0125 ± 0.0049
20,UCCUGGAUCAGCUUGCAAAGUAUUUAGAUA,0.00558 ± 0.0029

row,Sequence,pre-steady-state target cleavage rate
1,UCCUGGUACAGCUUACAUAGUAUUUAGUUA,0.0283 ± 0.0076
2,UCCUGGAUGUCCCUUGCAUAGUAUUUAGUUA,0.00608 ± 0.0026
3,UCCUGCUACAGGUAGCAUAGUAUUUAGUUA,0.0207 ± 0.0042
4,UCCUCCUACAGCUUGCAUAGUAUUUAGUUUA,0.145 ± 0.039
5,UCCUGGAUCAGGUUGCAAAGUAUUUAGUUA,0.0172 ± 0.0054
6,UCCUGGAACAGCGUGCAUAGUAUUUAGUUA,0.0168 ± 0.005
7,UCCUGGAUGUGCUUGCAAAGUAUUUAGUUA,0.00905 ± 0.0036
8,UCCUGGAUCAGCUUGGAAAGUAUUUAGUUA,0.00365 ± 0.0033
9,UCCUCCUUGUGCUUGCAUAGUAUUUAGUAA,0.00675 ± 0.0029
10,UCCUGCUACAGCAUGCAUAGUAUUUAGUUA,0.0124 ± 0.0037
11,UCCUCCUACAGCUUGCUUAGUAUUUUGUUA,0.00532 ± 0.0028
12,UCCUGGUACAGGAAGCAUAGUAUUUAGUUA,0.00248 ± 0.0023
13,UCCUGGAUCUGCUUGCAUAGUAUUAAGUUA,0.00735 ± 0.0037
14,UCCUCCUACAGCUUGCAUAGUAUUUACUUA,0.0042 ± 0.0034
15,UCCUGGUCCAGCUUGCAUAGUAUUUAGUUA,0.0262 ± 0.007
16,UCCUGGAUCAGCAUGCAUAGUAUUAAGUUA,0.00392 ± 0.002
17,UCCUGGAUCUCCUUGCAUAGUAUUUAGUUA,0.0227 ± 0.0066
18,UCCUGGAUCAGCUACCAUAGUAUUUAGUUA,0.00516 ± 0.0032
19,UCCUCCUAGAGCUUGGAUAGUAUUUAGUUA,0.0312 ± 0.0067
20,UCCUGGAUGAGCUUUGCAUAGUAUUUAGUUA,0.0107 ± 0.0037
